The source of these data is paper PMC7819943, “Rice protein-binding microarrays: a tool to detect cis-acting elements near promoter regions in rice”.

Over roughly 39,000 sequences, “fluorescence intensity (a.u.)” has its median near 4,300; the highest 2% begin near 39,000. This excerpt belongs to a sample that is enriched for the highest values.

The target in this assay is T1, OsSMF1 (Oryza sativa, UniProt Q6ZLB0 1-436).
T1 sequence: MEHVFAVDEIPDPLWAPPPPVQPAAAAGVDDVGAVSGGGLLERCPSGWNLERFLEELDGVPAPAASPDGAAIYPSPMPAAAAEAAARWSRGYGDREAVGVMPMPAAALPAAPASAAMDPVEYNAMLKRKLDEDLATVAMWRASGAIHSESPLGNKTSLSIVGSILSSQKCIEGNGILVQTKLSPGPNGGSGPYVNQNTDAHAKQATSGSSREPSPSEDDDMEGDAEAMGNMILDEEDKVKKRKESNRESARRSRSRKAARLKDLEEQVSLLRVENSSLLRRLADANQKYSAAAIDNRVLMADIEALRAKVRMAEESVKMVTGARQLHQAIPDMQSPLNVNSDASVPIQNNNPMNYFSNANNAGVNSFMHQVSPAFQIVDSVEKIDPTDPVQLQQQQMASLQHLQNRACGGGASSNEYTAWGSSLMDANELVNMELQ
In words: protein-binding microarray (RPBM); PBS, 2% BSA, 51.3 ng/ul salmon testes DNA, 50 uM zinc acetate, 200 nM TF, 25 C, 1 h; high values mean tight binding. To be noted: protein: recombinant; tags: N-terminal polyhistidine and DsRed monomer fusion (pET32a); chain copies: 2; label: CyDye5-dUTP incorporated in the synthesized complementary strand; 3' TTTTT single-stranded linker to array surface; dsDNA, one strand shown. The method in brief:
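The binding signal is fluorescence intensity per array feature (arbitrary units). Readings came from an Axon 4000B scanner after a washed, 2% BSA-blocked, double-stranded custom Agilent array had been incubated for 1 h at 25 °C with 200 nM protein and 50 µM zinc acetate. The protein was a Ni–NTA-purified transcription factor fused N-terminally to polyhistidine and DsRed, expressed in E. coli BL21-CodonPlus.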
In the case of “CATTTATAACTTTGCTGTGTTTCACTGATGCAGGTTTTATCGGAGTCACCTAGTGCAG”, the binding signal was 3490 fluorescence intensity (a.u.).
The same measure for “TATATATTATACCATTAATGACTGATCCTACCCTCTCATACGGAGTCACCTAGTGCAG”: 3290 fluorescence intensity (a.u.).
Next, “CTCCACCACGAGTCACGAGTCACGACCACCTCTCCGGTCTCGGAGTCACCTAGTGCAG”: 4170 fluorescence intensity (a.u.).
Take “TACACACCATAATTGAAGTATTGAGTCACACATAATTGAACGGAGTCACCTAGTGCAG”: the binding signal is 3220 fluorescence intensity (a.u.).
Turning to “GACCATAAGTGTCCACGTATGCAAAACTCGACCTCCGTTTCGGAGTCACCTAGTGCAG”, the binding signal is 13800 fluorescence intensity (a.u.).
Next, “AACACACTAGTAATACGAATCTGAATATGGTACTAGGATACGGAGTCACCTAGTGCAG”: 64200 fluorescence intensity (a.u.); “AAGAAATCTCTTCATAGATCTCCTGATGAAAGAATTTAACCGGAGTCACCTAGTGCAG”: 3730 fluorescence intensity (a.u.).
Next, “CCCACCTGTGACTCAGCGAGCCGACTGCCACGTCAGACAACGGAGTCACCTAGTGCAG”: 34400 fluorescence intensity (a.u.); “CCACGAACAGCTACACGTCTCCTTCTCCTTCTTCGATTTCCGGAGTCACCTAGTGCAG”: 37400 fluorescence intensity (a.u.); “CGTCGATTAATTTCCCTGGTAAATACGAAATGTTCATGGTCGGAGTCACCTAGTGCAG”: 39600 fluorescence intensity (a.u.).
As for “GCAAGAGATCCGAGAAGAGCAACATAACCCACAGGCCGCTCGGAGTCACCTAGTGCAG”, the binding signal is 3720 fluorescence intensity (a.u.).
Next, “AAAGCCAAACAAGTGTCCAAACGGCTAGGAGTCAACCTCGCGGAGTCACCTAGTGCAG”: 41200 fluorescence intensity (a.u.).
With “ATCCGGTTTTATCCGACGTGGCGGCTGAGTCGGCGCGGGACGGAGTCACCTAGTGCAG”, the binding signal is 30700 fluorescence intensity (a.u.).
The same measure for “AACCGGGACTAAAGATCGTACCTTTAGTTACGATCTTTAGCGGAGTCACCTAGTGCAG”: 28500 fluorescence intensity (a.u.); for “CCAAATAGACTCTTACTTATAAGGGTTGAGTCTAGAGTGACGGAGTCACCTAGTGCAG”: 6050 fluorescence intensity (a.u.).
Regarding “GCTGGTTTGATTAGATCTTCATCCCACGTGGCATTGACGTCGGAGTCACCTAGTGCAG”, the binding signal is 25100 fluorescence intensity (a.u.).
Next, “CATTATACATGTGTCATGTGTATTCGACTTCTGTGCTGCCCGGAGTCACCTAGTGCAG”: 4750 fluorescence intensity (a.u.); “CACTAGCTTGTTATATTTACGTGGCACACTTTGATGAGTACGGAGTCACCTAGTGCAG”: 11500 fluorescence intensity (a.u.).
Turning to “CGTTGGCGTCCACCACGGCCACCGCCACGCCGCTCGTGTTCGGAGTCACCTAGTGCAG”, the binding signal is 4420 fluorescence intensity (a.u.).
With “GATATATCCACATCAGCGTGCATACAAGTGTGTCAAAGCTCGGAGTCACCTAGTGCAG”, the binding signal was 8160 fluorescence intensity (a.u.).
Next, “CGGCCGCGACACGCACACGCCCACCCCACGCCCGCCGCGCCGGAGTCACCTAGTGCAG”: 3140 fluorescence intensity (a.u.); “GGGGAGCTTTGCCCCTGCGCACACTTGTCACGCTCACGCACGGAGTCACCTAGTGCAG”: 3220 fluorescence intensity (a.u.); “GCTAATTTGACTCGGTTTTCATCTGACGTGGCATTGACGTCGGAGTCACCTAGTGCAG”: 41400 fluorescence intensity (a.u.).
Consider “CTTGCGATGCGTGGTGAGTGGTGACTGTAATGTAATGGAACGGAGTCACCTAGTGCAG”, for which the binding signal is 3450 fluorescence intensity (a.u.).
Next, “CATCTCCATTCTTTCATCCTCATCTCTAATGGAGAATTTCCGGAGTCACCTAGTGCAG”: 3920 fluorescence intensity (a.u.).
Next, “CGTACGGCACCGAGTTATCGCCGCCAGGTCAGTTGGTTTACGGAGTCACCTAGTGCAG”: 3690 fluorescence intensity (a.u.); “TTCGTCCGTGCGTGCGTGCGTGCGCGACTCGCTCTCACACCGGAGTCACCTAGTGCAG”: 10700 fluorescence intensity (a.u.); “TACATTTCTTTGACAAAACTTTTATAACCAGCTGATGTGGCGGAGTCACCTAGTGCAG”: 11400 fluorescence intensity (a.u.).
Turning to “GAGTTGTGACTGTGAGGCACACCAATGGCGGCCCATGGATCGGAGTCACCTAGTGCAG”, the binding signal is 3740 fluorescence intensity (a.u.).
Next, “CACTGTCCATCCATGGTGGTGGTCAGACAACCCCAGCACACGGAGTCACCTAGTGCAG”: 3990 fluorescence intensity (a.u.); “TGCGATTGATTCGGTATTAGAGCCTGCATACGTGTCATCTCGGAGTCACCTAGTGCAG”: 22100 fluorescence intensity (a.u.); “TCTCCCAGGCCACCATCGGCGTCCACATCCCGCCGTCCGCCGGAGTCACCTAGTGCAG”: 3510 fluorescence intensity (a.u.).
Next, “GCCGCCGCCGCCGTCTGCACCCGCGTCAGCGCTCCACAAACGGAGTCACCTAGTGCAG”: 3440 fluorescence intensity (a.u.); “GTCGGCCCATGAATATGCTGACGTCACTTTTGAGCCCACTCGGAGTCACCTAGTGCAG”: 36600 fluorescence intensity (a.u.).
The same measure for “CCTCTCCAGTACGCGTCGCCCCGCCACGTCAGCGACTGGCCGGAGTCACCTAGTGCAG”: 41600 fluorescence intensity (a.u.).
As for “CGGCCGCCGCGACACCCGCCGCCACGTCGCCCCGCCACGCCGGAGTCACCTAGTGCAG”, the binding signal was 9460 fluorescence intensity (a.u.).
Next, “TCGGCCAATGCGGAGCCGTCAGCTCTCCGCTGCTCGGCTACGGAGTCACCTAGTGCAG”: 44400 fluorescence intensity (a.u.).
Next, “CTCTCCCGCCTCGCCCGTCGACGCCCGCGCCACGTGCAGCCGGAGTCACCTAGTGCAG”: 6190 fluorescence intensity (a.u.); “CATGAGGAGGATGCTGACGTCTCGAGGTGAAGGCCGCAATCGGAGTCACCTAGTGCAG”: 4970 fluorescence intensity (a.u.).
Turning to “CGCTCTGCCGTCCGGCTCTCCGCGCGATGCTACGTGGCCGCGGAGTCACCTAGTGCAG”, the binding signal is 5480 fluorescence intensity (a.u.).
The same measure for “CCATCTCGGCCCATGAGGATGCTGACGTCACCGCGTCGTCCGGAGTCACCTAGTGCAG”: 42700 fluorescence intensity (a.u.); for “TCCAGATCTTGGCGCCGCCGGATCCCGTCAGTCTCCACAACGGAGTCACCTAGTGCAG”: 48300 fluorescence intensity (a.u.).
